Data: PubChem BioAssay
Active and inactive are the calls of the source.

Legend:
[1] = optical density shifts of acrAB sulA E. coli – strain DRC41, OD650, 48 h, E. coli filamentation inducer project, primary screen (AID 1152); conditions: higher = more signal, called active from +8 up or from −8 down;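 further: E. coli MC1000 strain DRC41 lacking acrAB efflux pump and sulA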
[2] = probe aLefty1 binding on compound microarray – biochemical, small-molecule microarray, 635/667 nm fluorescence, primary screen (AID 1153); conditions: higher = more signal;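 further: score merges spot fluorescence with signal-to-noise ratio from the scanned slide images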
[3] = plasmodial surface anion channel blockers, osmotic lysis – cell-based, P. falciparum Indochina, OD700, 1 h, primary screen (AID 1154); conditions: P. falciparum Indochina infected RBC osmotic lysis, higher = more signal, called active from +8 up or from −8 down
[4] = plasmodial surface anion channel blockers, osmotic lysis – cell-based, P. falciparum Indochina, OD700, 2 h, primary screen (AID 1155);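 further: lysis reports solute entry through the parasite surface anion channel PSAC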; conditions: P. falciparum Indochina infected erythrocytes, higher = more signal, called active from +8 up or from −8 down
[5] = changes in parasitized red cell lysis, either direction – P. falciparum Indochina, OD700, 3 h, PSAC antagonist project, primary screen (AID 1156); conditions: P. falciparum-infected erythrocytes, osmotic lysis, higher = more signal, called active from +8 up or from −8 down
[6] = plasmodial surface anion channel blockers, osmotic lysis – cell-based, P. falciparum Indochina, OD700, 18 h, primary screen (AID 1157); conditions: P. falciparum Indochina infected erythrocytes, osmotic lysis OD700, 18 h; higher = more signal, called active from +8 up or from −8 down
[7] = S6 kinase pathway phospho-S6 level changes – cell-based, A549, cytoblot, luminescence, serum-stimulated, primary screen (AID 1158); conditions: 5 h, higher = more signal;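 further: serum-stimulated A549 lung adenocarcinoma cells; signal is phosphorylated S6 detected by cytoblot immunostaining with HRP secondary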
[8] = target: NADPH oxidase 2 (Homo sapiens) (UniProt P04839); assay: compounds shifting NOX2 Amplex Red fluorescence – cell-based, HEK293-NOX2, PMA-stimulated, NOX inhibitor project, primary screen (AID 1159); conditions: 45 min, higher = more signal, called active from +8 up or from −8 down; further: test concentration not given here
[9] = target: NADPH oxidase 4 (Homo sapiens) (UniProt Q9NPH5); assay: compounds shifting NOX4 Amplex Red fluorescence – cell-based, HEK293-NOX4, tetracycline-induced, NOX inhibitor project, primary screen (AID 1160); conditions: HEK293-NOX4, Amplex Red H2O2 fluorescence, 45 min; higher = more signal, called active from +8 up or from −8 down
[10] = target: NADPH oxidase 5 (Homo sapiens) (UniProt Q96PH1); assay: compounds shifting NOX5 Amplex Red fluorescence – cell-based, HEK293-NOX5, NOX inhibitor project, primary screen (AID 1161); conditions: HEK293-NOX5, ionomycin, 45 min, higher = more signal
Chain of NADPH oxidase 5 (Homo sapiens) (Q96PH1 whole entry, looked up): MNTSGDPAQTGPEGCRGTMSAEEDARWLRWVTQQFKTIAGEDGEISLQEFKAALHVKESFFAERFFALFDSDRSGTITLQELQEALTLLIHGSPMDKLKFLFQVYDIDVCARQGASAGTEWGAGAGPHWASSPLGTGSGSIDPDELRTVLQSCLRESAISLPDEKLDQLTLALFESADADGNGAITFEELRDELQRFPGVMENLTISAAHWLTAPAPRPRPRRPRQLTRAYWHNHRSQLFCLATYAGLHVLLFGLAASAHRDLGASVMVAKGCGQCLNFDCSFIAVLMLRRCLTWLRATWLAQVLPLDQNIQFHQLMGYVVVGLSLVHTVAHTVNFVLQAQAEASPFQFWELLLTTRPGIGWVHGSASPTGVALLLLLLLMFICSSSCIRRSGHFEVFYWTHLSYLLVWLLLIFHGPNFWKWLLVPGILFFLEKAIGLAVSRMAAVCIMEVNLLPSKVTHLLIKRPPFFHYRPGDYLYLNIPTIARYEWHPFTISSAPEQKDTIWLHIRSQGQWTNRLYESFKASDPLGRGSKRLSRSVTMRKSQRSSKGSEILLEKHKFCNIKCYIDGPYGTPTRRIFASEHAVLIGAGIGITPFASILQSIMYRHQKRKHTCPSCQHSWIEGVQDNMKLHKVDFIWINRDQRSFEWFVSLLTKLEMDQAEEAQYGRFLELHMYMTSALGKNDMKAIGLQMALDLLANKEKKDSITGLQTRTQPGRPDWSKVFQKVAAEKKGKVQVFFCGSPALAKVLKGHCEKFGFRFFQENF

Chain of NADPH oxidase 2 (Homo sapiens) (P04839 whole entry, looked up): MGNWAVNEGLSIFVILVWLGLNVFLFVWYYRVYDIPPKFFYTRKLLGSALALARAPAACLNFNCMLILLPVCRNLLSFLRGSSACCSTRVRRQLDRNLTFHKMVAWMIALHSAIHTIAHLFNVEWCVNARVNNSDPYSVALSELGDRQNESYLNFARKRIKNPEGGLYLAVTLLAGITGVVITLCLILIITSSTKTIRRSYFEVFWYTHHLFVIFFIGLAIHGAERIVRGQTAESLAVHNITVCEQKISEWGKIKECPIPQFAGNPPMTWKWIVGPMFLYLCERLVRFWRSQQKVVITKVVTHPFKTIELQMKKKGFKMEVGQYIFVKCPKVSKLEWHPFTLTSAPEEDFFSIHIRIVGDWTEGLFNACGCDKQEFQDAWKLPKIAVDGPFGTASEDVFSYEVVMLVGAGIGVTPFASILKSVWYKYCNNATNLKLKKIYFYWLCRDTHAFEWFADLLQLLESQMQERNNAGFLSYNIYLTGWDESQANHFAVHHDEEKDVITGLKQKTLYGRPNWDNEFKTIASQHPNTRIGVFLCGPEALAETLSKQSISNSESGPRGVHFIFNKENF
Chain of NADPH oxidase 4 (Homo sapiens) (Q9NPH5 whole entry, looked up): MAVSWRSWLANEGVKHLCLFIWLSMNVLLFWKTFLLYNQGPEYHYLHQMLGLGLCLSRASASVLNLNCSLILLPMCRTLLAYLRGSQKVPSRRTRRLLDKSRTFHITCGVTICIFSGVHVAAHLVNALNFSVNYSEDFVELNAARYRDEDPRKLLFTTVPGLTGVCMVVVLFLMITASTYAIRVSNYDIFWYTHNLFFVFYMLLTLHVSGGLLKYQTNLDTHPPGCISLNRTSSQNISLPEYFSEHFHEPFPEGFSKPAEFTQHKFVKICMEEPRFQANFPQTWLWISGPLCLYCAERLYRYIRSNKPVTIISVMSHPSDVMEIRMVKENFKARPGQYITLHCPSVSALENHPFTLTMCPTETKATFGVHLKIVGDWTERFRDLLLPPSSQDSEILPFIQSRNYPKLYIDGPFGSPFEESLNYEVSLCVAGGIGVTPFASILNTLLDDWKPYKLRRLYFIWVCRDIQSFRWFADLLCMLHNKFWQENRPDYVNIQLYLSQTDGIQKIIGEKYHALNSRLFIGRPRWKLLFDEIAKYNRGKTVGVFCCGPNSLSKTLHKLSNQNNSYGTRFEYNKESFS

SMILES	z-score [1]	composite z-score [2]	z-score [3]	z-score [4]	z-score [5]	z-score [6]	z-score [7]	z-score [8]	z-score [9]	z-score [10]
C=CCOC(=O)[C@@H]1[C@H]2C(=O)O[C@H](c3ccccc3)[C@H](c3ccccc3)N2[C@H](c2ccc(OCCOC(=O)[C@@H]3C[C@@H]4C(=O)N[C@@H](Cc5ccccc5)C(=O)N4[C@@H]3c3ccc(O)cc3)cc2)[C@@]12C(=O)Nc1ccc(I)cc12	0.299 (inactive)	0.546	2.33 (inactive)	1.87 (inactive)	5.01 (inactive)	1.14 (inactive)	0.572	0.715 (inactive)	0.304 (inactive)	0.591
O=C1OCCC/C=C\[C@H]2OC34C=CCN(Cn5nnc6ccccc65)C(=O)[C@H]3N(CCCCCCO)C(=O)[C@@H]4C12 (stereo not given in full)	3.64 (inactive)	-0.481	3.95 (inactive)	-0.392 (inactive)	-0.193 (inactive)	-0.677 (inactive)	2.58	1.15 (inactive)	0.377 (inactive)	2.11
CCc1oc(CC[C@@H](CO)NC(=O)NCCn2cc(C3(O)CCCCC3)nn2)c(C(=O)OC)c1C(=O)OC	-1.26 (inactive)	0.0768	25.6 (active)	7.39 (inactive)	0.709 (inactive)	1.07 (inactive)	-0.524	-1.59 (inactive)	-0.491 (inactive)	-1.14
C=CCNC(=O)[C@H]1[C@@H]2C(=O)O[C@@H](c3ccccc3)[C@@H](c3ccccc3)N2[C@@H](c2ccc(O)cc2)[C@]12C(=O)N(C(=O)OCCOC)c1ccc(C#CCNC(N)=O)cc12	-0.929 (inactive)	0.378	1.78 (inactive)	0.441 (inactive)	-0.627 (inactive)	0.0898 (inactive)	-0.272	1.28 (inactive)	0.291 (inactive)	0.383
CN(C)C(=O)[C@@]1(Cc2ccccc2CN=[N+]=[N-])N=C(c2ccc(OCCCO)cc2)O[C@H]1c1ccccc1	0.381 (inactive)	1.18	20.9 (active)	5.46 (inactive)	1.59 (inactive)	1.45 (inactive)	-0.0813	-2.45 (inactive)	-0.0483 (inactive)	0.524
Cc1ccc(S[C@]2(C(=O)NC(C)C)CC(=O)N(Cc3ccccc3Cl)[C@@H]2c2ccc(CO)cc2I)cc1	-0.462 (inactive)	0.0023	11.2 (active)	1.44 (inactive)	0.681 (inactive)	0.377 (inactive)	-0.487	0.769 (inactive)	-1.51 (inactive)	0.183
